According to PubChem BioAssay (NCATS):
Inconclusive results are not listed. Entries that show only a call come without a potency. Activity calls are given as the source filed them. Unless noted, calls come from the whole dose curve; as a rule, active = well fitted curve in the direction sought with a large enough effect; inconclusive = small, poorly fitted or top-dose-only effect, or another doubt; inactive = no such curve, though single readings can be large; an effect the other way counts as inactive or inconclusive.

Key:
[1] = Drug repurposing screens with cells derived from glioblastoma tumor samples (AID 1345199); conditions: GBM patient neurospheres viability, ATP luminescence, 48 h; note: nearly all actives have a fitted effect of over 40% in size; note: potency is the fitted concentration of half-maximal effect
In short: (§1)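 Primary testing used CD133+ neurospheres from four GBM patients, seven concentrations, 48 h exposure and ATP-based viability; confirmation added three slower-growing patient lines.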

NIH3T3 = experiment: qHTS assay to identify novel small-molecules to repurpose for Merkel cell carcinoma treatment (AID 1296009); conditions: MCC and control cell lines, CellTiter-Glo viability, 72 h; at 44.8 µM (top of the series); note: nearly all actives have a fitted effect of over 60% in size
In short: (§2)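 Cell viability measured by CellTiter-Glo following 72 hr compound treatment at 37 degree celsius, with NPC and MIPE libraries tested in 8- and 11-point concentration series.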

C33A = experiment: Primary qHTS to identify gynecologic anti-cancer compounds using libraries of approved drugs and bioactive compounds (AID 1345084); conditions: Gynecologic cancer cell panel viability, ATPlite luminescence, 48 h; series mostly up to 57.5 µM; note: nearly all actives have a fitted effect of over 55% in size
In short: (§3)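 Cells, 1,000 per well, plated 16 h, then exposed 48 h at 37 C to compounds. Viability by ATPlite luminescence after 15 min at room temperature.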

CASKI = experiment: as above; conditions: Gynecologic cancer cell panel viability, ATPlite luminescence, 48 h; series mostly up to 57.5 µM
In short: as §3

Es-2 = experiment: as above; conditions: Gynecologic cancer cell panel viability, ATPlite luminescence, 48 h; series mostly up to 57.5 µM
In short: as §3

Hek293T = experiment: as above; conditions: Gynecologic cancer cell panel viability, ATPlite luminescence, 48 h, control line for the selectivity index; series mostly up to 57.5 µM
In short: as §3

JEG-3 = experiment: as above; conditions: Gynecologic cancer cell panel viability, ATPlite luminescence, 48 h; series mostly up to 57.5 µM
In short: as §3

OV90 = experiment: as above; conditions: Gynecologic cancer cell panel viability, ATPlite luminescence, 48 h; series mostly up to 57.5 µM
In short: as §3

PA-1 = experiment: as above; conditions: Gynecologic cancer cell panel viability, ATPlite luminescence, 48 h; series mostly up to 57.5 µM
In short: as §3

SKOV3 = experiment: as above; conditions: Gynecologic cancer cell panel viability, ATPlite luminescence, 48 h; series mostly up to 57.5 µM
In short: as §3

Tov-21-G = experiment: as above; conditions: Gynecologic cancer cell panel viability, ATPlite luminescence, 48 h; series mostly up to 57.5 µM
In short: as §3

Tov112D = experiment: as above; conditions: Gynecologic cancer cell panel viability, ATPlite luminescence, 48 h; series mostly up to 57.5 µM
In short: as §3

HeLa = experiment: as above; conditions: Gynecologic cancer cell panel viability, ATPlite luminescence, 48 h; series mostly up to 57.5 µM
In short: as §3

astro = control astrocytes; experiment: Drug repurposing screens with cells derived from glioblastoma tumor samples (AID 1345199); conditions: viability, ATP luminescence, 48 h; series mostly up to 45.9 µM; note: nearly all actives have a fitted effect of over 40% in size; note: potency is the fitted concentration of half-maximal effect
In short: as §1

MKL-2 = experiment: qHTS assay to identify novel small-molecules to repurpose for Merkel cell carcinoma treatment (AID 1296009); conditions: MCC and control cell lines, CellTiter-Glo viability, 72 h; series mostly up to 46 µM; note: nearly all actives have a fitted effect of over 60% in size
In short: as §2

UISO = experiment: as above; conditions: MCC and control cell lines, CellTiter-Glo viability, 72 h; series mostly up to 46 µM
In short: as §2

WaGa = experiment: as above; conditions: MCC and control cell lines, CellTiter-Glo viability, 72 h; series mostly up to 46 µM
In short: as §2

[2] = target: Nuclear receptor subfamily 1 group I member 2 (Rattus norvegicus) (UniProt Q9R1A7); experiment: qHTS assay for small molecule activators of the rat pregnane X receptor (rPXR) signaling pathway (AID 651751; call rule not given here); conditions: rPXR reporter cells, luciferase (One-Glo), 24 h
Sequence of Nuclear receptor subfamily 1 group I member 2 (Rattus norvegicus) (Q9R1A7 whole entry, looked up): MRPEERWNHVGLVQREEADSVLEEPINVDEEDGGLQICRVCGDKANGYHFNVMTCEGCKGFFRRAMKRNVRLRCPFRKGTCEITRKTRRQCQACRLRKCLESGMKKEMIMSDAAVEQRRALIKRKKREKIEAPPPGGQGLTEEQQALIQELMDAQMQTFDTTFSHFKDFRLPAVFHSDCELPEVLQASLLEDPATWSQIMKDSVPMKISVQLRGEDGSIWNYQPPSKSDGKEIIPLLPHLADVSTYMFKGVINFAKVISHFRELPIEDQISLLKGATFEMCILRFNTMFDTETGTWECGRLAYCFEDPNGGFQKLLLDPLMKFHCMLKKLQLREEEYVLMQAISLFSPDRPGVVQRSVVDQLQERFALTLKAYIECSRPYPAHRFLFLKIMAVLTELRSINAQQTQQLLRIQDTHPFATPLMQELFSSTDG

[3] = qHTS assay for small molecule activators of the human pregnane X receptor (PXR) signaling pathway (AID 720659; call rule not given here); conditions: DPX-2 HepG2 CYP3A4-luciferase, 24 h; series mostly up to 92.3 µM
[4] = at 45.9 µM (top of the series), tumour line B
[5] = at 46.1 µM (top of the series), tumour line C
[6] = at 45.9 µM (top of the series), tumour line D

Compound: CCCCCCCCCCCC(=O)N(CCO)CCO
- activity, negative = cell killing [1, 4]: -26.4% (inactive)

Compound: CCCCC(=O)O[C@H]1CC[C@H]2[C@@H]3CCc4cc(O)ccc4[C@H]3CC[C@]12C
- activity, negative = cell killing [1, 4]: -20.6% (inactive)
- activity, negative = cell killing [1, 5]: 8.7% (inactive)
- Potency ([1]; tumour line A): 28.2 µM (active)
- Potency ([1]; tumour line D): 11.2 µM (active)

Compound: COc1cc(C)c(/C=C/C(C)=C/C=C/C(C)=C/C(=O)O)c(C)c1C
- activity, negative = cell killing [1, 4]: -16.3% (inactive)
- activity, negative = cell killing [1, 6]: 8.72% (inactive)
- activity, negative = cell killing [1, 5]: -9.52% (inactive)

Compound: C[C@]12CC[C@@H]3c4ccc(OC(=O)c5ccccc5)cc4CC[C@H]3[C@@H]1CC[C@@H]2O
- outcome (NIH3T3): inactive
- Potency (C33A): inactive
- Potency (CASKI): inactive
- Potency (Es-2): inactive
- Potency (Hek293T): inactive
- Potency (JEG-3): inactive
- Potency (OV90): inactive
- Potency (PA-1): inactive
- outcome (SKOV3): inactive
- Potency (Tov-21-G): inactive
- outcome (Tov112D): inactive
- activity, negative = cell killing [1, 4]: -25.4% (inactive)
- activity, negative = cell killing [1, 5]: -17.8% (inactive)
- Potency ([1]; tumour line A): 11.2 µM (active)

Compound: C/C(=C\C(=O)OCCCCCCCCC(=O)O)C[C@@H]1OC[C@H](C[C@@H]2O[C@H]2[C@@H](C)[C@H](C)O)[C@@H](O)[C@H]1O
- Potency (C33A): inactive
- Potency (CASKI): inactive
- Potency (Es-2): inactive
- Potency (HeLa): inactive
- Potency (Hek293T): inactive
- Potency (JEG-3): inactive
- Potency (OV90): inactive
- Potency (PA-1): inactive
- Potency (Tov-21-G): inactive
- outcome (Tov112D): inactive
- activity, negative = cell killing [1, 4]: -19.6% (inactive)
- activity, negative = cell killing [1, 6]: -9.28% (inactive)
- activity, negative = cell killing [1, 5]: -21.4% (inactive)
- Potency (astro): inactive

Compound: O=C(OCc1ccccc1)c1ccc(O)cc1
- outcome (MKL-2): inactive
- outcome (UISO): inactive
- outcome (WaGa): inactive
- Potency (C33A): inactive
- Potency (CASKI): inactive
- Potency (Es-2): inactive
- Potency (HeLa): inactive
- Potency (Hek293T): inactive
- Potency (JEG-3): inactive
- Potency (OV90): inactive
- Potency (PA-1): inactive
- outcome (SKOV3): inactive
- Potency (Tov-21-G): inactive
- outcome (Tov112D): inactive
- activity, negative = cell killing [1, 4]: -16.7% (inactive)
- activity, negative = cell killing [1, 6]: -12.6% (inactive)
- activity, negative = cell killing [1, 5]: 10.4% (inactive)
- Potency (astro): inactive
- max response [2]: 2.15% (inactive)
- outcome [3]: inactive
